# The full list was thinned out, with hits kept by preference.
# Cycloheximide cs: counter-screen for Shiga toxin inhibitors: cycloheximide protein synthesis inhibition | cell reporter, cycloheximide protein synthesis inhibition counterscreen | max response, % | 300,000 tested, 12% active; in the data active = max response mostly above about 13%, no sharp cut-off; inactive = mostly below about 14%; also: read at 38.3 µM for the half of the compounds with a filed dose; 0% is about no effect
# AMA1 RON2 block: disrupts binding of P. falciparum AMA1 to RON2. AlphaScreen AMA1-biotinylated RON2 peptide binding. Potency, µM (series often up to 58.2 µM), for inactives: at the top dose activity change, negative = inhibition, hits mostly inhibitors. 360,000 tested, 0.2% active;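 also: potency is read from the fitted curve at half-maximal effect; 0% = vehicle wells and -100% = peptide control; nearly all actives have a fitted effect of over 45% in size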
#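 AMA1 (3D7) with his tag at 25 nM final met compounds first, then biotinylated RON2 peptide at 25 nM; detection used donor plus acceptor beads, 10 µg/mL apiece, read by AlphaScreen after 30 min at room temperature.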
# Shiga toxin inh: blocks Shiga toxin action in Vero cells | Vero cells, Shiga toxin protein synthesis inhibition reporter | inhibition, % at 38.7 µM | 290,000 tested, 9.2% active; in the data active = inhibition mostly above about 28%, no sharp cut-off; inactive = mostly below about 43%; also: 0% is about no effect
# SARS PLpro yeast: inhibitors of SARS-CoV papain-like protease in yeast; 330,000 tested, 0.19% active; S. cerevisiae expressing SARS-CoV PLpro, growth rescue; Potency, µM (series often up to 32.9 µM), without a hit: top-dose activity, positive = growth rescue, usual class: activators; calls by dose curve; also: potency is read from the fitted curve at half-maximal effect; 0% is about no effect; nearly all actives have a fitted effect of over 55% in size
# AmpC inh detg: AmpC beta-lactamase inhibition with detergent present | AmpC hydrolysis of nitrocefin, absorbance 480 nm, 0.01% Triton | Potency, µM (highest dose often 114 µM), without a hit: top-dose activity change, negative = inhibition, usual class: inhibitors | 370,000 tested, 0.041% active;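 also: potency is read from the fitted curve at half-maximal effect; 0% = no-compound wells and -100% = no-enzyme wells; nearly all actives have a fitted effect of over 25% in size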
# Target sequence (P00811 whole entry, looked up): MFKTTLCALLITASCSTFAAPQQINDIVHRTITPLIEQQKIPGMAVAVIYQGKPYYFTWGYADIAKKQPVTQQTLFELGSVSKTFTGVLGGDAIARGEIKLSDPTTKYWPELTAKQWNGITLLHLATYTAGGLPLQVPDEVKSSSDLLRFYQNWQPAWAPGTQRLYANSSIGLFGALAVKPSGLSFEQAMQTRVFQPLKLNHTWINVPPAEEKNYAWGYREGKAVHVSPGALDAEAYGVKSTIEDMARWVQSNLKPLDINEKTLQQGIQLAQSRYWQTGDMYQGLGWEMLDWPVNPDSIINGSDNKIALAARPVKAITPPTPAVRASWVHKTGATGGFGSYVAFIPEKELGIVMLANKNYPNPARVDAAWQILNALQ
#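 AmpC (5.3 nM in the dispensed reagent) in 20 mM phosphate pH 7.0 with 0.01% (detergent screen) or 0.0001% Triton X-100 was preincubated with compounds for 15 min at room temperature. Nitrocefin was then added from an 800 uM solution, and hydrolysis was followed at 480 nm.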
# AmpC inh no detg: inhibitors of E. coli AmpC beta-lactamase without detergent | AmpC nitrocefin hydrolysis, absorbance 480 nm, 0.0001% Triton | Potency, µM (top dose mostly 57.1 µM), for the others: at the highest dose activity change, negative = inhibition, hits mostly inhibitors | 330,000 tested, 0.52% active | AID 485341;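 also: potency is read from the fitted curve at half-maximal effect; plate controls were no compound for no effect and no enzyme for full effect; nearly all actives have a fitted effect of over 20% in size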
#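 AmpC (5.3 nM in the dispensed reagent) in 20 mM phosphate pH 7.0 with 0.01% (detergent screen) or 0.0001% Triton X-100 was preincubated with compounds for 15 min at room temperature. Nitrocefin was then added from an 800 uM solution, and hydrolysis was followed at 480 nm.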
# Numbers without * were called inactive; ? = inconclusive; · = no result shown; [ ] = remark or other dose. Unless noted, calls follow the shape of the dose curve; as a rule, active = well fitted curve in the direction sought with a large enough effect; inconclusive = small, poorly fitted or top-dose-only effect, or another doubt; inactive = no such curve, though single readings can be large; an effect the other way counts as inactive or inconclusive.
SMILES,Cycloheximide cs,AMA1 RON2 block,Shiga toxin inh,SARS PLpro yeast,AmpC inh detg,AmpC inh no detg
CCN(CC)c1ccc(/C=N/N2CCOCC2)c(O)c1,65*,-8%,70*,13%,7%,-13%
Cc1ccc(S(=O)(=O)NNC(=O)c2snnc2C)cc1,3,40%,-17,13%,-1%,-9%
Cc1ccc(N/N=C2\CC(=O)c3ccccc32)cc1Cl,13*,·,37,0%,4%,-53%
S=C(NCCc1ccccc1)Nc1ccc(Nc2ccccc2)cc1,-2,-23%,9,-3%,2%,-2%
CCC(C)NC(=O)CS(=O)(=O)Cc1nc(-c2cccc(OC)c2)oc1C (centres undefined),-2,-1%,-2,0%,?,20%
CN1CCc2cc(O)c(O)cc2C1Cc1ccc(O)c(O)c1 (centres undefined),-6,·,-17,·,·,·
CC1CCN(C(=O)CSc2nc3c(cnn3-c3ccccc3)c(=O)[nH]2)CC1,-3,3%,14,4%,-4%,-25%
CSc1ccc(/C=N/N2CCN(Cc3ccc(C)cc3C)CC2)cc1,-2,-19%,-2,-2%,3%,-11%
O=C(Nc1ccc2c(c1)nc1n2CCN(Cc2ccccc2)C1)c1cccs1,13,2%,15,-6%,-13%,-23%
O=C(Cn1nc(Cc2cccnc2)c2ccccc2c1=O)N1CCN(c2ccc(F)cc2)CC1,·,·,·,·,8%,·
O=C(CSc1nnc(SCc2ccccc2)s1)N/N=C/C=C/c1ccco1,2,13%,-2,4%,?,11µM*
COc1ccc(-c2noc(-c3ccccc3Cl)n2)cc1OC,56*,32%,65*,-1%,5%,-21%
O=c1cc(/C=C/c2c(F)cccc2Cl)[nH]c2ccccc12,54*,1%,63*,-12%,-11%,-20%
Clc1ccccc1OCc1nnc(-c2ccccc2)o1,46*,13%,67*,-1%,0%,1%
Nc1nc(CSc2ncccn2)nc(Nc2ccccc2)n1,62*,-2%,139*,3%,-13%,-28%
COCCNC(=O)c1ccc(-c2csc(C)n2)cc1,23*,-2%,89*,-1%,1%,-12%
N#Cc1nc(-c2ccc(Cl)cc2)oc1NCc1cccc2c1OCO2,28,-4%,29,·,-2%,·
O=C(Nc1ccc(F)cc1)C(c1ccncc1)N1CCN(C(=O)c2ccco2)CC1 (centres undefined),·,2%,·,·,·,·
O=C(Cc1ccccc1)NC(Cc1ccc(Cl)cc1)C(=O)O (centres undefined),-2,-20%,22,0%,-6%,-8%
Cc1ccc(NC(=O)c2ncc(Cl)c(Cl)c2Cl)cc1C,40*,0%,61,0%,-6%,-23%
CN=c1scc(C)n1/N=C/c1ccc(O)cc1,38*,-9%,117*,-3%,-5%,-21%
COc1cc(/C=N/NC(=O)Cn2c([N+](=O)[O-])cnc2C)ccc1OC(=O)N(C)C,-3,4%,1,2%,-15%,0%
c1cc(-c2cccs2)nc(-c2cccs2)c1,46*,-14%,53*,-4%,?,-17%
COc1cccc(-c2ccc3ncnc(N(C)Cc4ccco4)c3c2)c1,·,·,·,-5%,?,29%
CCCNC(=O)c1cc(-c2ccc(Br)cc2)on1,34*,1%,66*,?,?,-41%
SMILES,Cycloheximide cs,AMA1 RON2 block,Shiga toxin inh,SARS PLpro yeast,AmpC inh detg,AmpC inh no detg
Cc1cc(Cl)ccc1OCC(=O)NC1CCCC1,34*,3%,37,-8%,5%,4%
CCC(C)(C)C1CCC2(CC1)NC(=O)N(CC(=O)NCCCc1ccccc1)C2=O (centres undefined),·,-11%,·,0%,0%,44%
CCc1ccc(NC(=O)C(=O)NCCN2CCN(Cc3ccc([N+](=O)[O-])cc3)CC2)cc1,11*,0%,-4,21%,-2%,-4%
CCN(CC)S(=O)(=O)c1ccc(C(=O)Nc2cc(C)cc(C)c2)cc1,-2,4%,-13,-3%,2%,-8%
O=P1(Oc2ccccc2)CC=CC(COC(c2ccccc2)(c2ccccc2)c2ccccc2)O1 (centres undefined),18,·,11,·,·,·
O=C(/C=C/c1ccccc1)NC(=O)c1ccccc1O,28*,-2%,51*,-6%,-10%,-25%
O=C(Nc1cccc(S(=O)(=O)C(F)F)c1)c1ccc(S(=O)(=O)N2CCCCC2)cc1,-3,-26%,-6,-1%,?,-26%
COC(=O)c1ccccc1NC1c2ccccc2C(=O)N1c1cccnc1 (centres undefined),-3,47%,-6,0%,?,7.1µM*
Cc1ccc(NC(=O)CSc2nncs2)cc1Cl,·,8%,·,5%,2%,-23%
COc1cccc(/C=C(/C(=O)OCC(N)=O)c2ccccc2)c1,3,-28%,8,-7%,-12%,10%
O=C(Cc1ccc([N+](=O)[O-])cc1)N1CCc2ccccc2C1,-3,-22%,10,-6%,-5%,-19%
O=C(Nc1cc(Br)ccc1O)c1cc(-c2ccco2)on1,19,9%,59*,-11%,-6%,-46%
O=C(CCn1c(=S)oc2ccccc21)Nc1ccccc1F,10,-4%,11,-2%,3%,-13%
O=C(Nc1ccc(-c2nnco2)cc1)c1ccccc1,14*,56%,68*,-4%,-13%,-15%
COc1cccc(CNc2cccc(C(F)(F)F)c2)c1O,7,10%,10,-8%,1%,-52%
Cc1ccc(-c2nnc(COC(=O)c3ccco3)o2)cc1,38*,56%,60*,0%,-2%,0%
COc1ccc(CNC(=S)Nc2cccc(F)c2)cc1,12*,5%,28*,21%,?,-48%
CCSc1nc(C2CC2)cc(-c2ccco2)c1C#N,-4,11%,-10,-7%,-7%,-46%
CCCOc1ccc(CNC(=O)Cn2c(=O)oc3ccccc32)cc1,-1,-5%,11,7%,15%,7.9µM*
